Growth data for nine molecules are collected here from PubChem BioAssay (NCI).

Structures are written as SMILES. The panel holds about 83,000 compounds, 20% with a hit somewhere; the sample as a whole holds those more often.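 A percent growth of 40 corresponds to 60% growth inhibition; 0 means no net growth; -100 means all cells died. Active threshold: below 10.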 Values without a mark were called inactive. Calls of active or inactive are those of the source.

Holding throughout (assay): NCI-60 one-dose screen, 48 h (100 = growth as untreated, 0 = no growth, -100 = all killed)
What all share (settings): 10 µM unless noted

Experiment [1] deals with SR leukemia.
Experiment [2] deals with RPMI-8226 leukemia.
Experiment [3] relates to OVCAR-8 ovarian.
Experiment [4] relates to OVCAR-5 ovarian.
The subject of experiment [5] is OVCAR-4 ovarian.
The test system of experiment [6] is SK-OV-3 ovarian.
Experiment [7] has as its system IGROV1 ovarian.
In experiment [8] the test system is OVCAR-3 ovarian.
The subject of experiment [9] is HS 578T breast.
The test system of experiment [10] is NCI/ADR-RES ovarian.
For experiment [11], the system named is T-47D breast.
Experiment [12] deals with BT-549 breast.
The subject of experiment [13] is MDA-MB-435 melanoma.
Experiment [14] deals with SW-620 colon.
Experiment [15] concerns MCF7 breast.
The subject of experiment [16] is HCT-116 colon.
Experiment [17] has as its system HCC-2998 colon.
Experiment [18] relates to KM12 colon.

Turning to `CCN(CC)c1cn(-c2ccc(S(N)(=O)=O)cc2)nn1`, the growth was 97% in [1]; 103% in experiment [2]; 102% in experiment [3]; 105% in experiment [4]; 101% in experiment [5]; 113% in experiment [6]. The growth in experiment [7] was 113%; in experiment [8] it was 110%; in experiment [9], 98.3%; in [10], 109%; in [11], 108%; in [12] it was 109%. Further, the growth in [13] is 104%; in experiment [14], 101%; in experiment [15], 97.5%; in experiment [16] it was 116%; in experiment [17] it was 107%; in experiment [18] it was 102%.

Turning to `COc1cc2c(cc1OC)C(Sc1ccc(C)cc1)c1c(nc(N)c(C#N)c1N)O2` (configuration not stated), the growth in [1] was -4.56% (active); in experiment [2] it was -19.2% (active); in experiment [3], 3.56% (active); in [4], -78.8% (active); in [5] it was -59.2% (active); in experiment [6], -70.9% (active). The growth was -72.8% (active) in experiment [7]; -80.7% (active) in experiment [8]; -6.15% (active) in experiment [9]; -32.1% (active) in [10]; -28.9% (active) in experiment [11]; 35% in experiment [12]. The growth is -31.3% (active) in experiment [13]; -36.6% (active) in [14]; -66.9% (active) in [15]; -69.6% (active) in experiment [16]; -85.2% (active) in experiment [17]; -52.5% (active) in [18].

As for `CCOc1ccc(NC2=C(Cl)C(=O)c3nc(C)ccc3C2=O)cc1`, the growth in experiment [1] is -27.4% (active); in [2] it was -19.3% (active); in experiment [3], 1.03% (active); in experiment [4], 54.8%; in [5], -97.5% (active); in experiment [6], 79.8%. The growth is -82.4% (active) in [7]; -97.2% (active) in [8]; 49% in experiment [9]; -15.6% (active) in experiment [10]; -43.8% (active) in [11]; 46.5% in experiment [12]. For the same molecule, the growth in experiment [13] was -83.7% (active); in [14] it was -55.3% (active); in experiment [15] it was -67% (active); in experiment [16], -83.6% (active); in experiment [17], -55.7% (active); in [18], 57.4%.

For the molecule `Cn1ccnc1C(=O)/C=C/C=C/c1ccc(C(=O)Nc2ccc(F)cc2)cc1`, the growth in experiment [1] is 10.8%; in experiment [2], -5.49% (active); in experiment [3] it was 13.6%; in [4], 33.7%; in experiment [5], 45.7%; in experiment [6], 67.1%. Besides, the growth in [7] is 10.5%; in experiment [8] it was 5.1% (active); in experiment [9], 39.1%; in experiment [10] it was 26.7%; in experiment [11], 28.2%; in experiment [12], 36.3%. Moreover, the growth was 4.45% (active) in experiment [13]; -2.98% (active) in experiment [14]; 13.3% in experiment [15]; -36.3% (active) in experiment [16]; 66.4% in experiment [17]; 17.1% in experiment [18].

In the case of `C/C(=N\O)[C@H]1C[C@]23CC[C@]4(C)[C@H](CC[C@@H]5[C@@]6(C)CC/C(=N/O)C(C)(C)[C@@H]6CC[C@]54C)[C@H]2[C@H](C)C1(C)OC3`, the growth in experiment [1] was 98.7%; in experiment [2] it was 124%; in [3], 106%; in experiment [4], 105%; in experiment [5], 82.8%; in experiment [6] it was 122%. The growth in experiment [7] is 86.2%; in experiment [8], 113%; in experiment [9], 104%; in experiment [10] it was 113%; in experiment [11], 108%; in [12], 107%. Also, the growth in [13] is 97.2%; in experiment [14] it was 99.9%; in [15], 93.3%; in experiment [16], 97.2%; in [17], 115%; in experiment [18], 102%.

For `NC(N)=Nc1ccc(Oc2cccc(NC(N)=Nc3ccc(I)cc3F)c2)cn1`, the growth in experiment [1] was 7.24% (active); in [2], 34.1%; in [3], 77.6%; in experiment [4] it was 49%; in experiment [5], 66.6%; in experiment [6] it was 67.2%. Further, the growth in experiment [7] was 39.7%; in experiment [8], 41.7%; in experiment [9], 53.3%; in experiment [10], 95.2%; in experiment [11], 26.1%; in experiment [12], 89.5%. In addition, the growth in experiment [13] is 68.3%; in [14], 76.3%; in experiment [15], 7.64% (active); in [16], 58.2%; in experiment [17], 70.9%; in experiment [18], 47.7%.

For the molecule `C=C=COc1cccc(/C(N)=N/C(N)=N/c2nc3ccccc3s2)c1`, the growth in [1] is 6.37% (active); in [2], 106%; in experiment [3] it was 62.8%; in [4], 83.4%; in experiment [5], 89.4%; in [6], 102%. For the same molecule, the growth in [7] is 57.7%; in experiment [8] it was 100%; in [9] it was 59.9%; in experiment [10], 88.5%; in experiment [11] it was 63.1%; in experiment [12] it was 56%. The growth in [13] was 77.8%; in [14] it was 94.9%; in experiment [15], 93.1%; in experiment [16], 25.1%; in [17], 102%; in experiment [18], 71.1%.

As to `COC(=O)C1(C)CCC[C@]2(C)[C@H]3C[C@H]4C(C(C)C)=C[C@]3(CC[C@@H]12)[C@H]1[C@@H]4[C@@H](OC(=O)c2ccco2)CC[C@@H]1OC(=O)c1ccco1` (some centres not stated), the growth is 93.4% in experiment [1]; 99.5% in [2]; 100% in experiment [3]; 107% in experiment [4]; 103% in experiment [5]; 115% in [6]. Also, the growth was 99.4% in experiment [7]; 123% in [8]; 110% in experiment [9]; 107% in experiment [10]; 98.9% in [11]; 99.8% in experiment [12]. Besides, the growth in [13] was 104%; in [14], 102%; in [15], 98.3%; in experiment [16], 110%; in experiment [17] it was 108%; in experiment [18], 105%.

`COc1ccc(N2C(=O)c3cc(Cl)ccc3NC2SCc2ccccc2)cc1` (configuration not stated): the growth in experiment [1] is 103%; in experiment [2] it was 107%; in experiment [3] it was 94.8%; in experiment [4], 102%; in experiment [5] it was 94.7%; in experiment [6], 101%. Besides, the growth was 99.5% in experiment [7]; 105% in experiment [8]; 106% in experiment [9]; 99.1% in experiment [10]; 88.1% in [11]; 97.5% in experiment [12]. The growth in experiment [13] is 94.5%; in [14], 103%; in experiment [15] it was 85.4%; in experiment [16], 73.8%; in experiment [17] it was 106%; in [18], 96.9%.
